From PubChem BioAssay AID1851 (National Center for Advancing Translational Sciences (NCATS), 2009)
About 5,800 (36%) of roughly 16,000 compounds were called active. Not shown: some 23% with an inconclusive outcome. Some of the results follow. A number with no mark means an inactive call. Calls come from the whole dose curve; as a rule, active = well fitted curve in the direction sought with a large enough effect; inconclusive = small, poorly fitted or top-dose-only effect, or effect the other way; inactive = no such curve, though single readings can be large or run the other way.

biological target: Cytochrome P450 2C19 (Homo sapiens) (UniProt P33261); experiment: Cytochrome panel assay with activity outcomes; conditions: recombinant CYP, pro-luciferin dealkylation, luminescence, p450-cyp2c19; series mostly up to 57.1 µM
Sequence (P33261 whole entry, looked up): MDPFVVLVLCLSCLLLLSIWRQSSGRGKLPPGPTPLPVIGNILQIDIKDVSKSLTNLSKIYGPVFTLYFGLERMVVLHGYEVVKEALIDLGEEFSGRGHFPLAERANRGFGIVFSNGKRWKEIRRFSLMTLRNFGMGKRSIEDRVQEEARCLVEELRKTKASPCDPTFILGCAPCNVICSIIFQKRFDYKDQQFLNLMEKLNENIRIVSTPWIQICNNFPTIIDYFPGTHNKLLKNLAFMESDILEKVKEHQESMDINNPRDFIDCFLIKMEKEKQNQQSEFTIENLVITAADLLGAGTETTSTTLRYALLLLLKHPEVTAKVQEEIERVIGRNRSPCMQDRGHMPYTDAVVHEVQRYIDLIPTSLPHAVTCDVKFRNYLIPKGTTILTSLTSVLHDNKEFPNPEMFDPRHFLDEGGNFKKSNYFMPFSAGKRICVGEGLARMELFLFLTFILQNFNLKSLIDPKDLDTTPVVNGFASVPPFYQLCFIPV
% is set by controls: 0 for no effect and ±100 for the full control effect.

Row | Compound | AC50 | activity, negative = inhibition
1 | c1ccc(CCN2CCCCCC2)nc1 |  | 38.1% [at 11.4 µM]
2 | N[C@@H](Cn1oc(=O)[nH]c1=O)C(=O)O | inactive | 
3 | Nc1nc(OCc2ccccc2)c2[nH]cnc2n1 | 6.31 µM (active) | 
4 | c1ccc2c(N3CCNCC3)cccc2c1 | inactive | 
5 | O=C1c2cc([N+](=O)[O-])ccc2-c2ccc3c4ccc5c6c(ccc(c7ccc1c2c73)c64)C(=O)c1cc([N+](=O)[O-])ccc1-5 |  | -4.82% [at 11.4 µM]
6 | O=C(O)[C@@H]1C[C@H]1[C@@H](NP(=O)(c1ccccc1)c1ccccc1)c1ccccc1 | inactive | 
7 | Cc1ccc(N(C)C(=O)Oc2cccc3ccc(C)nc23)cc1 | 7.94 µM (active) | 
8 | COc1cc(C[C@H](C)N)c(OC)cc1I | inactive | 
9 | C=CCn1c(O)c(C(C)=NCCCN2CCOCC2)c(=O)[nH]c1=O | inactive | 
10 | C=C(C)[C@H]1CC[C@]2(CO)CC[C@]3(C)[C@@H](CC[C@H]4[C@@]5(C)CC[C@@H](O)C(C)(C)[C@@H]5CC[C@@]43C)[C@H]12 | inactive | 
11 | CCCCCC[C@H]1C(=O)O[C@H](C)[C@H](NC(=O)c2cccc(NC=O)c2O)C(=O)O[C@@H](C)[C@H]1OC(=O)CC(C)C | inactive | 
12 | C[N+]1(C)CCO[C@@](O)(c2ccc(-c3ccc([C@]4(O)C[N+](C)(C)CCO4)cc3)cc2)C1 | inactive | 
13 | c1ccc(CN2CCC3(CCc4ccccc43)CC2)cc1 | 2.51 µM (active) | 
14 | CC[C@H]1CN2CC[C@@H]1C[C@H]2[C@@H](O)c1ccnc2ccc(OC)cc12 | inactive | 
15 | CC(NCc1ccc(Cl)cc1)C(O)c1ccccc1 (stereo not given) | 0.355 µM (active) | 
16 | CCC1(CCSC(=N)N)C(=O)NC(=O)NC1=O |  | 20.6% [at 11.4 µM]
17 | N[C@H](CCCCCP(=O)(O)O)C(=O)O | inactive | 
18 | C(=C/c1ccccc1)/CN1CCN(CCOC(c2ccccc2)c2ccccc2)CC1 | 10 µM (active) | 
19 | CN1CCc2cc3c(cc2[C@@H]1[C@@H]1OC(=O)c2c1ccc1c2OCO1)OCO3 | 0.0501 µM (active) | 
20 | O=C1NCN(c2ccccc2)C12CCN(C[C@H]1COc3ccccc3O1)CC2 | 7.94 µM (active) | 
21 | C#CCN[C@@H](C)Cc1ccccc1 | inactive | 
22 | Cc1cc(C(C)(C)C)cc(C)c1CC1=NCCN1 | inactive | 
23 | NS(=O)(=O)c1ccc(-c2ccc([As](=O)(O)O)cc2)cc1 |  | 24.2% [at 11.4 µM]
24 | N[C@@H](CCCCP(=O)(O)O)C(=O)O | inactive | 
25 | CCC(COC(=O)NC)NC(=O)Oc1ccccc1 (stereo not given) | inactive | 
